The values below come from PubChem BioAssay AID651819 (National Center for Advancing Translational Sciences (NCATS), 2012).

Each structure is given as a SMILES string. The campaign covered roughly 360,000 compounds. About 1,100 (0.31%) were called active. Cut-off read from the data, not from the text of the source: active = activity change below about -30%; inactive = the rest. Many of the other results were omitted from the sample, so actives are more common in it than they were.
% is set by controls: 0 for no effect and ±100 for the full control effect.

The experiment deals with cytosolic chaperonin (CCT/TRiC complex). Briefly: High-Throughput Screening for Modulators of Cytosolic Chaperonin Activity. Particulars: purified chaperonin ATPase assay, HTRF ADP detection, 30 min; active compounds read low. The source says: The eukaryotic chaperonin named TRiC (for TCP-1 ring complex), also called CCT (for chaperonin containing TCP1), is an essential and conserved chaperone required for the folding and activation of 10-15% of the proteins encoded by the human genome. […] Despite its central role in cellular folding, little is known about TRiC mechanism and mode of substrate binding. Currently, no specific TRiC inhibitors are available. Given the early promise of other chaperone-directed inhibitors as cancer therapeutics (e.g. HSP90 inhibitors), inhibitors of TRiC activity may also selectively target transformed cells and have potential use as therapeutics for cancer.
To this end, a miniaturized assay was developed to screen against the Molecular Libraries Small Molecule Repository (MLSMR).
NIH Chemical Genomics Center [NCGC]
NIH Molecular Libraries Probe Centers Network [MLPCN]
Assay Submitter (PI): Judith Frydman, Stanford University
1.5 uL/well TRiC enzyme suspended in buffer (30 mM TRIS pH7.4, 100 mM KCl, 5 mM MgCl2, 1 mM DTT) was added with BioRAPTR FRD dispenser at 40 nM or 20 nM (based on the enzymatic activity of used batches) final concentration to a white solid bottom medium binding 1536-well plate (Greiner Bio-One, Monroe, NC), and quickly spanned down. 23 nl/well of compound solutions in DMSO were added with a pintool transfer (Kalypsis, San Diego, CA) at a single 76 uM final concentration. Next, 1.5 µl/well ATP was dispensed with BioraptR at 10 uM final concentration after which the plates were incubated at 37 deg C for 30 min. HTRF(R) Transcreener(R) ADP (Cisbio US, Bedford, MA) detection reagents were prepared accordingly to the protocol and dispensed into the plate (1.5 uL/well each), incubated for 30 min at ambient temperature. Then, the plates were read using Envision reader with excitation at 330nm and emission at 615nm (Eu(3)-Cryptate donor signal) and 665nm (d2 acceptor signal). The ratio of […] was calculated for each well.
For orientation: TR-FRET usually uses a lanthanide donor and a delayed reading to cut background.
As to `COc1cc(NC(=O)c2ccc(-c3csc(C)n3)cc2)c(OC)cc1Cl`, the activity change was -4.58% (inactive).
The figure for `O=C(Nc1ccncc1)c1cc(-c2ccccn2)nc2ccc(Br)cc12` is -70.4% (active); for `CSCCC(=O)N1CCCC(CNC(=O)c2ccccc2Cl)C1` (configuration not stated) it is -0.386% (inactive); for `Cc1cccc2c1cnn2C(=O)CCC(=O)NC1CCCCC1` it is 0.998% (inactive).
To `O=C(Nc1cccnc1Oc1ncnc2cc(Cl)ccc12)c1ccc(F)cc1` belongs 1.03% (inactive); to `COc1cccc(CNS(=O)(=O)c2csc(C(N)=O)c2)c1`, 0.982% (inactive); to `O=C(CCCCCn1c(=S)[nH]c2cc3c(cc2c1=O)OCO3)N1CCN(c2ccc(F)cc2)CC1`, -31.7% (active).
On to `Cc1ccc(-c2nn(-c3ccccc3)cc2/C=C/C(=O)Nc2cccc(S(N)(=O)=O)c2)cc1`, for which the activity change is 0.245% (inactive).
Take `O=C(CSC1=NS(=O)(=O)c2cc(F)ccc2N1)Nc1ccccc1F`: the activity change is 0.641% (inactive).
To `CCOc1ccccc1NC(=O)CCc1nnc2ccc(NCc3ccco3)nn12` belongs 1.37% (inactive); to `COc1ccc(CCNC(=O)CS(=O)(=O)Cc2nc(-c3ccc(C)cc3)oc2C)cc1OC`, -1.25% (inactive).
Consider `COC(=O)c1ccc(SCc2ccccc2)nc1`, for which the activity change is -0.717% (inactive).
The figure for `CCN(CC)CCN1C(=O)C2C(C(=O)Nc3ccc(Br)cc3)C3C=CC2(O3)C1C(=O)NC1CCCCC1` (configuration not stated) is -40.8% (active).
Take `COc1cccc(NC(=O)CSc2nnc(C3CCCCC3)n2N)c1`: the activity change is -45.1% (active).
The figure for `Cc1ccc2c(c1)N(C(=O)CCC(=O)NCc1cccnc1)CCO2` is -3.52% (inactive); for `O=C(NCCc1ccc(Cl)cc1)C1CC(=O)N(C2CCCCC2)C1` (configuration not stated) it is -0.359% (inactive); for `Cc1c(O)c(C)c2c(c1O)C(=O)C[C@@H](c1ccccc1)O2` it is -31.9% (active).
Take `COc1ccc(C2N=C(N)N=C(N)N2c2ccccc2)cc1OC` (configuration not stated): the activity change was -35.3% (active).
On to `Cc1ccc(CNC(=O)CCN2C(=O)[C@@H]3Cc4ccccc4CN3C2=O)cc1`, for which the activity change was -0.496% (inactive).
To `Cc1cc(OC(=O)c2ccc(OC(C)C)cc2)c([N+](=O)[O-])c(=O)[nH]1` belongs -0.062% (inactive); to `O=C(CCCCCn1c(=S)[nH]c2ccsc2c1=O)NC1CCCCC1`, -30.8% (active).
With `COc1ccc2ccn(C)c2c1`, the activity change is 1.51% (inactive).
The figure for `O=C(NCCCN1CCCCC1)c1ccc2c(c1)NC(=O)C(N1CCOCC1)S2` (configuration not stated) is -0.706% (inactive).
Regarding `O=C(Nc1cccc(Cl)c1Cl)c1ccccc1NC(=O)C1CC=CCC1C(=O)O` (configuration not stated), the activity change is 1.29% (inactive).
To `COc1ccc(Nc2cc(Sc3ccc(OC)cc3)ncn2)cc1` belongs -0.999% (inactive); to `O=S1(=O)CC(N2CCN(c3ccccn3)CC2)CN1Cc1ccc(F)cc1` (configuration not stated), -0.743% (inactive); to `Cc1ccc2c(c1)c1ncnc(N3CCc4ccccc4C3)c1n2C`, 1.95% (inactive).
In the case of `COc1ccc(CN2CCCC(CNC(=O)c3ccc(F)cc3)C2)cc1OC` (configuration not stated), the activity change is -2.54% (inactive).
To `CC(=O)Nc1ccc(S(=O)(=O)NCC2CCC(C(=O)NCCc3ccccc3)CC2)cc1` (configuration not stated) belongs -1.57% (inactive); to `Cc1ccc(O)c(/C=N/NC(=O)COc2ccc3c(C)cc(=O)oc3c2)c1`, 2.07% (inactive).
For `COc1ccc(NC(=O)C(=O)NCC(=O)Nc2cccc(C(F)(F)F)c2)cc1`, the activity change is -44.8% (active).
`Cc1cccc(N)c1SC1CCCCC1O` (configuration not stated): the activity change is -39.7% (active).
The figure for `Nc1nc(NCC2CCCO2)nc(Nc2ccccc2F)c1[N+](=O)[O-]` (configuration not stated) is 0.16% (inactive); for `Cc1ccc(C)c(OCCC(=O)OCC(=O)c2ccc3c(c2)NC(=O)CO3)c1` it is -8.24% (inactive).
To `CC(=O)c1c(C)[nH]c(C(=O)COc2ccc3c(C)cc(=O)oc3c2)c1C` belongs -0.599% (inactive).
The figure for `COc1cc(C=O)ccc1Oc1nnnn1-c1ccccc1` is 0.228% (inactive).
Turning to `NC1=NC(c2ccc([N+](=O)[O-])cc2)N(c2ccc(F)cc2)C(N)=N1` (configuration not stated), the activity change is 1.53% (inactive).
The figure for `COCc1ccc(C(=O)NC2CC(C)(C)Cc3c2cnn3-c2ccc(C)cc2)o1` (configuration not stated) is -1.13% (inactive); for `CN(C)S(=O)(=O)N1CCC(Oc2cccc(C(=O)NCCCC3CCCC3)c2)CC1` it is -87.6% (active); for `O=C1c2ccccc2C(O)N1Cc1ccccc1` (configuration not stated) it is -1.07% (inactive).
As to `C=CCOc1ccc(/C=N/NC(=O)C(C)Sc2ccccn2)cc1OCC` (configuration not stated), the activity change was -2.2% (inactive).
The figure for `CCOc1cccc(NC(=O)Cn2nc(-c3ccc4c(c3)OCCO4)ccc2=O)c1` is 2.22% (inactive); for `CC(=O)c1cc2c(cc1NC(=O)CN1CCCCCC1)OCO2` it is -1.13% (inactive); for `CCOC(=O)c1ccccc1NC(=O)c1c(N)n(C)c(=O)[nH]c1=O` it is 2.1% (inactive).
With `CCO[C@H]1OC(C(=O)N2CCN(Cc3ccccc3)CC2)=C[C@@H](c2cn(C(C)=O)c3ccccc23)[C@@H]1CCCO`, the activity change is 0.631% (inactive).
To `CSc1nc2ccccc2cc1/C=C(\C#N)c1ccc(Cl)cc1Cl` belongs 2.8% (inactive).
To `COc1cccc(C(=O)NCCS(=O)(=O)NCC2CCCO2)c1` (configuration not stated) belongs -0.161% (inactive).
Regarding `CCN1C(=NCc2ccc(OC)cc2)N[C@@H](CCc2ccccc2)[C@H](C(=O)NCc2ccc(OC)cc2)[C@H]1C`, the activity change is -0.204% (inactive).
The figure for `O=C(CCC(=O)c1cccs1)NC1CCCCCC1` is 0.811% (inactive).
`Cc1ccc(-c2cc(C(F)(F)F)n3ncc(C(=O)N4CCCCC4c4cccnc4)c3n2)cc1` (configuration not stated): the activity change is -3.01% (inactive).
`O=C(O)c1ccccc1-c1ccccc1C(=O)NCc1cccnc1`: the activity change was -1.06% (inactive).
To `Nc1nc(Nc2ccccc2F)nc(NC2CCCCC2)c1[N+](=O)[O-]` belongs -0.808% (inactive); to `COc1ccc(CCNS(=O)(=O)c2ccc(Cl)s2)cc1OC`, -1.56% (inactive); to `COC(=O)c1ccc(S(=O)(=O)c2ccc(C(=O)OC)s2)s1`, 1.17% (inactive).
The figure for `O=C(Cn1nc([N+](=O)[O-])nc1Br)NC1CCCCC1` is -63% (active); for `CS(=O)(=O)N(Cc1nc2sc3c(c2c(=O)[nH]1)CCCC3)C1CCCCC1` it is -3.6% (inactive).
To `COc1ccc(N)c(C)c1` belongs -0.166% (inactive).
For the compound `O=C(Nc1ccc(Br)cc1)c1cc(S(=O)(=O)Nc2ccccn2)ccc1Cl`, the activity change is -1.07% (inactive).
The figure for `COC(=O)c1ccccc1NC(=O)CSc1ccccn1` is -2.39% (inactive); for `Nn1c(SCC(=O)Nc2ccc3c(c2)CCC3)nnc1C1CC1` it is -0.2% (inactive); for `O=C(CC(n1cncn1)C(Cl)(Cl)Cl)c1ccc([N+](=O)[O-])cc1` (configuration not stated) it is -37.2% (active).
To `Cn1c(=O)c(=O)n(C)c2cc(S(=O)(=O)NCCc3ccccc3)ccc21` belongs -5.22% (inactive).
As for `CN(C(=O)c1cccc(OC2CCN(S(=O)(=O)N(C)C)CC2)c1)C1CCOC1` (configuration not stated), the activity change is -4.71% (inactive).
Consider `COc1ccc(N2C(=O)CCC(C(=O)N(C)C3CCCCC3)C2c2ccc(OC)c(OC)c2)cc1` (configuration not stated), for which the activity change is -0.957% (inactive).
In the case of `CC1(C(=O)Nc2cccc3cccnc23)CCN1C(=O)CCC1CCCC1` (configuration not stated), the activity change is 1.06% (inactive).
The figure for `C/C(CC(=O)Nc1cccc(C(F)(F)F)c1)=N\NC(=O)C(=O)NCC(C)C` is -0.0398% (inactive).
To `O=C(OCCN1CCOCC1)C1(c2ccccc2)CCCCC1` belongs 0.343% (inactive).
Turning to `COc1ccc(-n2nc3c(c2NC(=O)c2ccc(N4C(=O)CCC4=O)cc2)CSC3)cc1`, the activity change is -0.865% (inactive).
The figure for `NC(=O)c1nsc(C(=O)N(CCCN2CCOCC2)C(C(=O)NC2CCCCC2)c2ccc(Cl)cc2)c1N` (configuration not stated) is -0.121% (inactive).
`Cc1nn(-c2ccccc2)c2sc(C(=O)N(Cc3ccco3)C(C)C(=O)NC(C)(C)C)cc12` (configuration not stated): the activity change was 1% (inactive).
To `CC(C)CNC(=O)COC(=O)c1ccccc1OCC(=O)Nc1ccc(Br)cc1` belongs 0.0186% (inactive); to `Cc1nc(SCC(=O)NC2CCCC2)[nH]c(=O)c1C`, -0.123% (inactive); to `CC(=O)c1c(C)n(-c2ccc(C)cc2)c2ccc(O)cc12`, -47.3% (active).
`CCOC(=O)c1c(CN2CCOCC2)n(-c2ccccc2)c2ccc(O)cc12`: the activity change is -1.1% (inactive).
The figure for `CN1CCN(c2ccncc2S(=O)(=O)N2CCCC2)CC1` is -0.238% (inactive); for `Cc1ccccc1NC(=O)c1cc(S(=O)(=O)N2CCOCC2)cs1` it is -3.83% (inactive); for `CC(NS(=O)(=O)c1ccc(Cl)cc1)C(=O)Nc1ccc2c(c1)OCCO2` (configuration not stated) it is -38.5% (active).
In the case of `COc1ccc2c(c1)C(=O)CC(c1ccccc1)O2` (configuration not stated), the activity change was 0.324% (inactive).
The figure for `CNC[C@H](CC1CCCCC1)NC[C@H](NCCC1CCCC1)[C@H](C)O` is -0.857% (inactive).
The figure for `CCc1c(C)nc(SCC(=O)NC2CCCC2)[nH]c1=O` is -41.7% (active).
To `OCC1(CCc2ccccc2)CCN(Cc2ccc3nsnc3c2)CC1` belongs -4.83% (inactive).
Consider `O=C(CCN1C(=O)[C@@H]2Cc3ccccc3CN2C1=O)NCc1ccccc1`, for which the activity change is -37.1% (active).
The figure for `COc1ccc(C2=NOC3(CC(=O)N(c4ccc(Cl)cc4)C3=O)C2)c(OC)c1` (configuration not stated) is 1.68% (inactive); for `COc1ccccc1N1CCN(C(=O)CSc2ncnc3c2cnn3-c2ccc(C)c(C)c2)CC1` it is -0.613% (inactive).
As to `CC(C)N(C(=O)Cn1c(SCC(=O)N2CCN(c3ccccc3)CC2)nc2ccccc21)C(C)C`, the activity change is -3.64% (inactive).
Consider `CCCSc1nsc(N)n1`, for which the activity change is -1.36% (inactive).
The figure for `C=CCNc1nc(N)c([N+](=O)[O-])c(NC2CCCCC2)n1` is -43.9% (active); for `Cc1c(C(=O)Nc2cccc(S(=O)(=O)N3CCOCC3)c2)oc2ccccc12` it is -1.92% (inactive); for `COc1ccc(NC(=O)CC(NC(C)c2ccccc2)C(=O)O)cc1` (configuration not stated) it is -0.408% (inactive).
As for `C=CS(=O)c1sc(Cl)c(N2CCOCC2)c1[N+](=O)[O-]` (configuration not stated), the activity change is -1.53% (inactive).
To `CCOc1c2ccc(C(=O)NC3CCCc4ccccc43)cc2nn1CC` (configuration not stated) belongs -6.07% (inactive); to `CCOC(=O)CSc1ccccn1`, -41% (active).
